Measured values: the supplement of paper PMC10369915

target: SHP2 N-SH2 domain T42A; experiment: log2 enrichment relative to wild-type ITIM peptide; higher = stronger binding

Binder | log2 enrichment
VFSVDYSELDF [PD-1 ITIM pTyr223 peptide variant G224S] | 0.528
VFSVDYGELDN [PD-1 ITIM pTyr223 peptide variant F228N] | -1.38
VFSVDYGELDA [PD-1 ITIM pTyr223 peptide variant F228A] | -1.56
VFSVDYGSLDF [PD-1 ITIM pTyr223 peptide variant E225S] | -0.714
VFSVDYGENDF [PD-1 ITIM pTyr223 peptide variant L226N] | -1.33
GFSVDYGELDF [PD-1 ITIM pTyr223 peptide variant V218G] | 0.152
VFSDDYGELDF [PD-1 ITIM pTyr223 peptide variant V221D] | -1.38
VFSNDYGELDF [PD-1 ITIM pTyr223 peptide variant V221N] | -1.45
VFCVDYGELDF [PD-1 ITIM pTyr223 peptide variant S220C] | -0.382
VFSVDYDELDF [PD-1 ITIM pTyr223 peptide variant G224D] | -0.746
VFSVDYGELDE [PD-1 ITIM pTyr223 peptide variant F228E] | -1.51
VFSVDYGELQF [PD-1 ITIM pTyr223 peptide variant D227Q] | -0.79
VFSVDYGELCF [PD-1 ITIM pTyr223 peptide variant D227C] | -0.854
VFSVTYGELDF [PD-1 ITIM pTyr223 peptide variant D222T] | 0.636
VFQVDYGELDF [PD-1 ITIM pTyr223 peptide variant S220Q] | -0.0797
EFSVDYGELDF [PD-1 ITIM pTyr223 peptide variant V218E] | -0.155
VFSVDYGELDD [PD-1 ITIM pTyr223 peptide variant F228D] | -1.56
VFSVDYGCLDF [PD-1 ITIM pTyr223 peptide variant E225C] | -0.897
VFSVDYGESDF [PD-1 ITIM pTyr223 peptide variant L226S] | -1.51
VFSVDYGELDQ [PD-1 ITIM pTyr223 peptide variant F228Q] | -1.43

Binder | log2 enrichment
VFSADYGELDF [PD-1 ITIM pTyr223 peptide variant V221A] | -1.17
VFSVAYGELDF [PD-1 ITIM pTyr223 peptide variant D222A] | 1.52
VFNVDYGELDF [PD-1 ITIM pTyr223 peptide variant S220N] | -0.0661
VFTVDYGELDF [PD-1 ITIM pTyr223 peptide variant S220T] | 0.338
VFGVDYGELDF [PD-1 ITIM pTyr223 peptide variant S220G] | -0.124
VFSVDYGGLDF [PD-1 ITIM pTyr223 peptide variant E225G] | -1.11
VFSVDYGELTF [PD-1 ITIM pTyr223 peptide variant D227T] | -0.714
AFSVDYGELDF [PD-1 ITIM pTyr223 peptide variant V218A] | 0.0307
VFSVDYGEADF [PD-1 ITIM pTyr223 peptide variant L226A] | -1.51
QFSVDYGELDF [PD-1 ITIM pTyr223 peptide variant V218Q] | 0.0173
VFSVDYGDLDF [PD-1 ITIM pTyr223 peptide variant E225D] | -0.183
VCSVDYGELDF [PD-1 ITIM pTyr223 peptide variant F219C] | -0.255
VFSVDYGELDC [PD-1 ITIM pTyr223 peptide variant F228C] | -1.54
SFSVDYGELDF [PD-1 ITIM pTyr223 peptide variant V218S] | 0.0685
VFSVDYQELDF [PD-1 ITIM pTyr223 peptide variant G224Q] | -0.168
VFAVDYGELDF [PD-1 ITIM pTyr223 peptide variant S220A] | -0.133
VFSVDYAELDF [PD-1 ITIM pTyr223 peptide variant G224A] | 1
VFSVDYNELDF [PD-1 ITIM pTyr223 peptide variant G224N] | -0.336
VFSEDYGELDF [PD-1 ITIM pTyr223 peptide variant V221E] | -1.41
VTSVDYGELDF [PD-1 ITIM pTyr223 peptide variant F219T] | 0.41

Binder | log2 enrichment
VFSVDYGELDS [PD-1 ITIM pTyr223 peptide variant F228S] | -1.4
TFSVDYGELDF [PD-1 ITIM pTyr223 peptide variant V218T] | -0.0485
VFSVDYGETDF [PD-1 ITIM pTyr223 peptide variant L226T] | -1.57
VHSVDYGELDF [PD-1 ITIM pTyr223 peptide variant F219H] | 0.536
VFSVDYGEQDF [PD-1 ITIM pTyr223 peptide variant L226Q] | -1.5
VFSVDYGEEDF [PD-1 ITIM pTyr223 peptide variant L226E] | -1.51
VFEVDYGELDF [PD-1 ITIM pTyr223 peptide variant S220E] | -0.481
VGSVDYGELDF [PD-1 ITIM pTyr223 peptide variant F219G] | 0.639
VFSVDYGALDF [PD-1 ITIM pTyr223 peptide variant E225A] | -0.501
VFSVDYGQLDF [PD-1 ITIM pTyr223 peptide variant E225Q] | 0.0512
VFSVDYTELDF [PD-1 ITIM pTyr223 peptide variant G224T] | 0.883
VFSVDYCELDF [PD-1 ITIM pTyr223 peptide variant G224C] | -0.184
VFSVDYGELGF [PD-1 ITIM pTyr223 peptide variant D227G] | -1.31
VFSVDYEELDF [PD-1 ITIM pTyr223 peptide variant G224E] | -0.506
VFSVDYGELDG [PD-1 ITIM pTyr223 peptide variant F228G] | -1.54
VFDVDYGELDF [PD-1 ITIM pTyr223 peptide variant S220D] | -0.682
VNSVDYGELDF [PD-1 ITIM pTyr223 peptide variant F219N] | 0.243
VFSCDYGELDF [PD-1 ITIM pTyr223 peptide variant V221C] | -0.523
NFSVDYGELDF [PD-1 ITIM pTyr223 peptide variant V218N] | 0.14
VFSTDYGELDF [PD-1 ITIM pTyr223 peptide variant V221T] | -0.962
